High-throughput results deposited in PubChem BioAssay by Johns Hopkins Ion Channel Center.
KCNQ2 pot – potentiators of rat KCNQ2 potassium channel | Potassium voltage-gated channel subfamily KQT member 2 (Rattus norvegicus), O88943 | CHO-K1 KCNQ2, FluxOR thallium flux fluorescence; hits give high values | B-score at 10 µM | 310,000 tested, 0.54% active | AID 2239, 2010;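 active = fluorescence ratio B-score at least 3 SD of library B-scores, with initial fluorescence B-score within 3 of them, cut at about 5.3 in these data; same plate scores as AID 2156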;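 also: B-score of peak minus minimum over baseline fluorescence ratio after K+ and Tl+ stimulus; positive B-score means potentiation of KCNQ2 with more thallium influx and brighter signal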
KCNQ2 block – rat KCNQ2 potassium channel inhibitors, primary screen, cell-based, CHO-K1, FluxOR thallium flux, B-score; 20 min; hits give low values; B-score at 10 µM; 310,000 tested, 1.1% active; AID 2156, 2009;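 active = fluorescence ratio B-score at most minus 3 library SDs, with starting brightness B-score within 2 library SDs, cut at about -5.5 in these data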
KCNQ2 inh conf – rat KCNQ2 potassium channel inhibitors, confirmation, cell-based, thallium flux; AID 493025, 2011; KCNQ2-expressing cells, inhibition; hits give low values; 1,000 tested, 57% active; activity change, negative = inhibition, % at 10 µM; shares compounds with KCNQ2 block;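 also: 0% = vehicle wells and values are ratio percent relative to vehicle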
KCNQ1 spec – human KCNQ1 channel inhibition, counter-screen for KCNQ2 inhibitor project, cell-based, FluxOR thallium flux. AID 493026, 2011. KCNQ1-expressing cells, FluxOR thallium flux fluorescence; hits give low values. activity change, negative = inhibition, % at 10 µM. 1,000 tested, 15% active. shares compounds with KCNQ2 block;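 active = activity change at least 3 SD of negative controls below their mean in both duplicate wells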;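 also: CHO cells stably transfected with KCNQ1 and depolarized by potassium stimulus; peak minus minimum fluorescence over baseline after thallium addition; 0% = vehicle negative control and -100% = blank without thallium stimulus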
CHO Tl ctr – thallium flux change in parental CHO cells, counter-screen for KCNQ2 inhibitor project; shares compounds with KCNQ2 block; hits give low values; activity change, % at 10 µM; 1,000 tested, 14% active;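 also: 0% = vehicle negative controls with stimulus buffer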
KCNQ2 inh confirm – rat KCNQ2 channel inhibitors, confirmation, cell-based, automated patch clamp, single concentration | AID 588531, 2011 | KCNQ2-expressing cells, automated patch clamp current | 550 tested, 49% active | calls only at 10 µM | shares compounds with KCNQ2 block
* hit, by the source's call. Rows were chosen to be rich in hits. Some 1.6% of all compounds tested hit in one or more screens of this group. Unless noted, no rule for the calls is given here.

C=CCC1(CC=C)CCCN1C(=O)c1cc(COc2cccc(C(F)(F)F)c2)on1 was read as KCNQ2 pot -9.47, KCNQ2 block -9.47*, KCNQ2 inh conf -34.0%*, KCNQ1 spec -30.5%*, CHO Tl ctr -28.5%* and KCNQ2 inh confirm active.
For O=C(c1ccc(C(F)(F)F)cc1)C1CCCN(C(=O)CN2CCCC2=O)C1 (stereo not given) the results were KCNQ2 pot 0.37 and KCNQ2 block inactive.
`COc1ccccc1/C=C1\SC(=S)N(CC(=O)NC2CCS(=O)(=O)C2)C1=O` (stereo not given) gave KCNQ2 block inactive.
Cc1ccc(S(=O)(=O)N(C)c2ccccc2C(=O)Nc2ccc(F)cc2F)cc1 was read as KCNQ2 pot -8.57, KCNQ2 block -8.57*, KCNQ2 inh conf inactive, KCNQ1 spec inactive and CHO Tl ctr inactive.
Screening COc1ccc(-c2nc(CSCC(=O)NC3CCCc4ccccc43)c(C)o2)cc1OC (stereo not given) returned KCNQ2 pot -10.2, KCNQ2 block -10.2*, KCNQ2 inh conf inactive, KCNQ1 spec inactive and CHO Tl ctr inactive.
Cc1cc(Cl)ccc1OC(C)C(=O)NCCCCc1ccccc1 (stereo not given) was read as KCNQ2 pot -7.29, KCNQ2 block -7.29*, KCNQ2 inh conf -31.5%*, KCNQ1 spec inactive, CHO Tl ctr inactive and KCNQ2 inh confirm active.
For CC(C)CCNC(=O)CN(Cc1ccco1)C(=O)CCC(=O)Nc1nccs1 the results were KCNQ2 pot 0.26 and KCNQ2 block inactive.
`Cc1cccc2sc(NC(=O)C3c4ccccc4Oc4ccccc43)nc12` gave KCNQ2 block inactive.
For CCc1ccc(OCC(=O)NNC(=O)c2ccc(NC(=O)C3CC3)cc2)cc1 the results were KCNQ2 block inactive.
For Cc1ccccc1CN(C)CC(=O)Nc1ccccc1Oc1ccccc1 the results were KCNQ2 pot -7.46, KCNQ2 block -7.46*, KCNQ2 inh conf -32.5%*, KCNQ1 spec -31.5%*, CHO Tl ctr -25.5%* and KCNQ2 inh confirm inactive.
O=C(NNC(=O)c1cc(-c2cccnc2)nc2ccccc12)Nc1ccc(Cl)cc1 was read as KCNQ2 pot -9.76, KCNQ2 block -9.76*, KCNQ2 inh conf -27.0%*, KCNQ1 spec inactive, CHO Tl ctr inactive and KCNQ2 inh confirm inactive.
`CSc1cccc(CN2CCCC(CO)(Cc3cccc(Cl)c3)C2)c1` (stereo not given) gave KCNQ2 pot -6.99, KCNQ2 block -6.99*, KCNQ2 inh conf inactive, KCNQ1 spec inactive and CHO Tl ctr inactive.
O=C1c2ccccc2NC(c2ccccc2)N1Cc1ccco1 (stereo not given) was read as KCNQ2 block inactive.
Screening CN(C)S(=O)(=O)c1cccc(NC(=S)Nc2cc(Cl)cc(Cl)c2)c1 returned KCNQ2 pot 1.04 and KCNQ2 block inactive.
`COc1ccc2[nH]c3c(N4CC(C)OC(C)C4)ncnc3c2c1` (stereo not given) gave KCNQ2 pot 0.36 and KCNQ2 block inactive.
COc1ccc(S(=O)(=O)N2CCCOC2CNC(=O)C(=O)NCCc2ccco2)cc1OC (stereo not given) was read as KCNQ2 block inactive.
`COc1ccccc1-c1cc(C(F)(F)F)n2ncc(C(=O)N3CCc4ccccc4C3)c2n1` gave KCNQ2 pot -7.58, KCNQ2 block -7.58*, KCNQ2 inh conf inactive, KCNQ1 spec inactive and CHO Tl ctr inactive.
Cc1ccc(CNC(=O)CCS(=O)(=O)c2ccc(Cl)cc2)cc1 was read as KCNQ2 block inactive.
For CCn1c(SCc2ccc(C#N)cc2)nnc1-c1cccc(Cl)c1 the results were KCNQ2 block inactive.
For O=C(CSc1nc2ccccc2s1)N1c2ccccc2Sc2ccc(Cl)cc21 the results were KCNQ2 block inactive.
Screening COc1ccc(CN(CC(=O)NCc2ccc(F)cc2)C(=O)c2csnn2)cc1 returned KCNQ2 pot 1.69 and KCNQ2 block inactive.
Screening CC1(C)C(C=C(Cl)Cl)C1C(=O)N/N=C/c1ccccc1F (stereo not given) returned KCNQ2 pot -9.88, KCNQ2 block -9.88*, KCNQ2 inh conf -28.0%*, KCNQ1 spec inactive, CHO Tl ctr inactive and KCNQ2 inh confirm active.
CCOc1ccc(CCNC(=O)c2ccccc2OCc2c(C)noc2C)cc1OCC was read as KCNQ2 block inactive.
Cc1ccc(CNC(=O)C2CCN(C(=O)Nc3ccc(C)cc3)CC2)cc1 was read as KCNQ2 block inactive.
Screening CC(C)c1nnc(NC(=O)CC23CC4CC(CC(C4)C2)C3)s1 returned KCNQ2 block inactive.
`Cc1ccccc1-c1nc(CN2CCCC(C(=O)NCc3cccnc3)C2)c(C)o1` (stereo not given) gave KCNQ2 pot 9.04* and KCNQ2 block inactive.
Screening CCn1cc(C(=O)N[C@@H](CCSC)C(=O)NCCCn2ccnc2)c(=O)c2cc3c(cc21)OCO3 returned KCNQ2 block inactive.
CCC(C)N(C(=O)COc1ccccc1C(=O)NCc1ccccc1)C1CCS(=O)(=O)C1 (stereo not given) was read as KCNQ2 block inactive.
Screening COc1cc(NC(=O)c2csc(-c3ccncc3)n2)cc(C(=O)Nc2cccc(C(F)(F)F)c2)c1 returned KCNQ2 pot -6.87, KCNQ2 block -6.87*, KCNQ2 inh conf -20.0%*, KCNQ1 spec inactive, CHO Tl ctr inactive and KCNQ2 inh confirm inactive.
`COc1ccc(N(C(=O)c2csnn2)C(C(=O)NC2CCCC2)c2cccs2)cc1` (stereo not given) gave KCNQ2 pot 0.32 and KCNQ2 block inactive.
CC(C)(C)n1nnnc1C(c1ccc(C(F)(F)F)cc1)N(Cc1ccccc1)Cc1ccco1 (stereo not given) was read as KCNQ2 pot -10.9, KCNQ2 block -10.9*, KCNQ2 inh conf -57.0%*, KCNQ1 spec -57.5%* and CHO Tl ctr -54.0%*.
Cc1ccccc1CSCCNC(=O)COc1ccc(Cl)cc1 was read as KCNQ2 pot -8.57, KCNQ2 block -8.57*, KCNQ2 inh conf inactive, KCNQ1 spec inactive and CHO Tl ctr inactive.
COc1ccccc1OCC(=O)N1CCCC(Nc2ccc(C)c(C)c2)C1 (stereo not given) was read as KCNQ2 block inactive.
CC(NC(=O)c1ccc(F)cc1Cl)C1CC2CCC1C2 (stereo not given) was read as KCNQ2 block inactive.
